Screening data as filed in PubChem.
Only some compounds are listed: those with a hit (about 2.3% of all), similar ones and a draw of the others.
Tau fibril ThT: qHTS for Inhibitors of Tau Fibril Formation, Thioflavin T Binding; recombinant tau K18 P301L, heparin-induced fibrillization, ThT fluorescence; Potency, µM (doses to about 57.4 µM), inactives show at the highest dose activity, negative = inhibition, usual class: inhibitors; actives 2.1% (n = 270,000); AID 1460, 2008; further: potency means the concentration at half of the fitted maximal effect; on the % scale 0 is the no-effect control and ±100 the full control effect; nearly all actives have a fitted effect of over 55% in size
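K18 P301L tau (15 uM + 0.24 uM Alexa 594-tagged), heparin 20 uM, NaOAc pH 7, 6 h 37 C; ThT 30 uM, 1 h RT, ex 450/em 510 nm.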
Tau FP inhib: qHTS for Inhibitors of Tau Fibril Formation, Fluorescence Polarization; actives 0.39% (n = 280,000); Potency, µM (series often up to 57.7 µM), inactives show at the top dose activity, negative = inhibition, most hits filed as inhibitors; K18 P301L tau heparin fibrillization, Alexa594 FP, 6 h; further: potency means the concentration at half of the fitted maximal effect; on the % scale 0 is the no-effect control and ±100 the full control effect; nearly all actives have a fitted effect of over 55% in size
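Human K18 P301L fragment (15 uM unlabeled plus 0.24 uM Alexa 594-labeled) in 100 mM sodium acetate pH 7 with compound, aggregation induced by 20 uM heparin for 6 hr at 37 C. ThT (30 uM) added for 1 hr, then Alexa 594 FP read.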
USP1-UAF1 inh: Inhibitors of USP1/UAF1: Primary Screen. Ubiquitin carboxyl-terminal hydrolase 1 (Homo sapiens), O94782. recombinant USP1/UAF1, Ub-Rhodamine cleavage fluorescence. Potency, µM (titrated, usually from 57.1 µM), without a hit: at the top dose activity change, negative = inhibition, usual class: inhibitors. actives 0.23% (n = 390,000). AID 743255, 2014; further: potency means the concentration at half of the fitted maximal effect; on the % scale 0 is the no-effect control and ±100 the full control effect; nearly all actives have a fitted effect of over 60% in size
Target sequence (O94782 whole entry, looked up): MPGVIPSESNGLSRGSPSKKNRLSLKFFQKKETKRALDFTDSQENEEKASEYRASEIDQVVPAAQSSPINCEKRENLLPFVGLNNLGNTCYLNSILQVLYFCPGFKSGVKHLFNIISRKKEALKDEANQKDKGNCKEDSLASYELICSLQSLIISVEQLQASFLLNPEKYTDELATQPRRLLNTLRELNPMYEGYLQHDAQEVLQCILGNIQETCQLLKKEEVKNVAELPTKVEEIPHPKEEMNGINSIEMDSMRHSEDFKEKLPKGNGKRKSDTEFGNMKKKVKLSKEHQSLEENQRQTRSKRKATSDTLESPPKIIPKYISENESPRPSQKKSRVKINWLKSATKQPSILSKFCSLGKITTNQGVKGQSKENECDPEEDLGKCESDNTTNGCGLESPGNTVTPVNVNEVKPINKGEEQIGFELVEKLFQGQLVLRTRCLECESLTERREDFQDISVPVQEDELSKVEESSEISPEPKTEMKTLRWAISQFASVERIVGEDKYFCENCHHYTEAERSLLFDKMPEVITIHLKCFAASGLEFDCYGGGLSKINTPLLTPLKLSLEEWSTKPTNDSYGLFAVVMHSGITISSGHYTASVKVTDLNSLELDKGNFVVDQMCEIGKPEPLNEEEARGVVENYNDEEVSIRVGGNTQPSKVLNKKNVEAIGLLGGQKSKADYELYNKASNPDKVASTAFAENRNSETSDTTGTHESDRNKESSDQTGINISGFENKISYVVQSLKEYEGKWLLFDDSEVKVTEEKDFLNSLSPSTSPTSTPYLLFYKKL
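1 nM enzyme complex + cpd, 15 min RT; start with Ub-Rho 150nM final; kinetic fluorescence ex 480/em 540, 6 reads q60 s. Buffer 50mM HEPES pH 7.8, 0.5mM EDTA, 0.1 mg/ml BSA, 1mM TCEP, 0.01% Tween-20.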
Tau fluor counter: Counterscreen qHTS for Inhibitors of Tau Fibril Formation, Fluorescence Polarization; tau K18 P301L Alexa594 fluorescence, heparin fibrillization; Potency, µM (doses to about 57.7 µM), without a hit: at the top dose activity change, negative = decrease; actives 0.93% (n = 280,000); further: potency means the concentration at half of the fitted maximal effect; on the % scale 0 is the no-effect control and ±100 the full control effect; nearly all actives have a fitted effect of over 55% in size
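Human K18 P301L tau (15 uM unlabeled plus 0.24 uM Alexa 594-labeled, final) in 100 mM sodium acetate pH 7 was mixed with compound and 20 uM heparin and incubated 6 hr at 37 C.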
FBPA coupling cs: qHTS Assay for Inhibitors of Fructose-1,6-bisphosphate Aldolase from Giardia Lamblia: Coupling assay counterscreen; coupling enzyme system counterscreen, AmpLite Red fluorescence; activity change, negative = inhibition, % at 58.2 µM, hits read low; actives 0.67% (n = 290,000); in the data active means activity change below about -30%; further: on the % scale 0 is the no-effect control and ±100 the full control effect
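Counterscreen lacking aldolase: glyceraldehyde-3-phosphate coupling-enzyme reagent preincubated 10 min at RT with compound (at 57.5 uM final), then substrate/coupling system with AmpLite Red added; fluorescence read at 525/598 nm after 20 min RT.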
tau fibril sed: Sedimentation Assay for Inhibitors of Tau Fibrillization. actives 50% (n = 110). shares compounds with Tau fibril ThT. inhibition, % at 100 µM. recombinant tau K18 P301L (four-repeat tau fragment), sedimentation SDS-PAGE densitometry; in the data active means inhibition above about 40%; inconclusive means no clear call, values can overlap the other calls; inactive means below about 18%
* = called active by the depositor; ? = inconclusive; · = not tested or not shown; [ ] = another dose, or the depositor's remark. Unless noted, the call rests on the fitted dose curve; in most records, active means well fitted curve in the direction sought with a large enough effect; inconclusive means small, poorly fitted or top-dose-only effect, or another doubt; inactive means no such curve, though single readings can be large; an effect the other way counts as inactive or inconclusive.

SMILES	Tau fibril ThT	Tau FP inhib	USP1-UAF1 inh	Tau fluor counter	FBPA coupling cs	others
COc1ccc(N=Nc2n(C)c3ccccc3[n+]2C)cc1	3.2µM*	?	·	?	-27
Oc1c(Cl)cc(Cl)cc1C=Nc1ccc(N2CCOCC2)cc1	·	·	-22%	·	1
CCOc1ccc(CCNC(=O)CSc2nc3ccccc3nc2Cc2ccc(C)cc2)cc1OCC	-2%	-8%	-5%	-7%	·
O=C(N/N=C1/C[C@@H](O)[C@@H](O)[C@@H]2[C@@H]3C(=O)N(C4CCCCC4)C(=O)[C@H]3CC[C@@H]12)OCc1ccccc1	-3%[11.5 µM]	4%[11.6 µM]	·	-6%[11.6 µM]	2
CN(C)S(=O)(=O)c1ccc(-c2csc(N/N=C/c3ccc(O)cc3)n2)cc1	14µM*	-6%	-16%	10µM*[quencher]	-5
CCn1c(=O)cc(OCC(=O)N2CCN(c3cccc(Cl)c3)CC2)c2ccccc21	-16%	1%	-10%	-18%	·
Cn1cc([N+](=O)[O-])c(C(=O)Nc2ccc3nc(-c4ccccc4)[nH]c3c2)n1	16µM*	-4%	-2%	?	-10
Cc1nc2ccccn2c1-c1csc(NCc2ccco2)n1	?	-11%	-22%	-17%	-1
O=C(Nc1ccc(OC(F)(F)F)cc1)Nc1cccc([N+](=O)[O-])c1	?	4.5µM*	-20%	1.8µM*[quencher]	-12	tau fibril sed=13
COc1cccc2sc(N3CCN(C(=O)CCS(=O)(=O)c4ccc(F)cc4)CC3)nc12	?	-2%	?	-8%	·
O=C(Nc1cccc(-c2nc3ccccc3o2)c1)c1cc([N+](=O)[O-])ccc1N1CCOCC1	-22%	?	2%	?	·	tau fibril sed=17
CN(/N=C/c1ccc(-c2ccc([N+](=O)[O-])cc2)o1)c1ccccc1	·	·	-9%	·	-2
N#C/C(=C\c1ccc(N2CCOCC2)o1)c1nc2ccccc2[nH]1	7.9µM*	-11%	25µM*	?	-49*
CC1=Nc2ccccc2/C1=C\c1nc(-c2ccc(C(F)(F)F)cc2)oc1O	13µM*	3%	13µM*	11µM*[quencher]	-3
Nc1scc2c(C(=O)O)nn(-c3ccccc3)c(=O)c12	·	·	·	·	·	tau fibril sed=84*
Cc1ccc(NC(=O)Cn2c(O)c(N=NC(=O)c3cc4ccccc4cc3O)c3ccccc32)cc1	?	15%	-12%	-22%	0
CCOC(=O)c1nn(-c2ccc(F)cc2)c(=O)c2c(N)scc12	1%	1%[2.34 µM]	?	-1%	12	tau fibril sed=64*
O=C(O)CN1C(=O)/C(=C/c2ccc(-c3cccc(Cl)c3)o2)SC1=S	·	·	·	·	·	tau fibril sed=14
COC1=C(Nc2ccccc2)C(=O)c2ccccc2C1=O	7.1µM*	?	?	?	-33*
CCOC(=O)c1nn(-c2ccc(C)cc2)c(=O)c2c(N)scc12	14µM*	?	?	?	-55*	tau fibril sed=?
CCn1nccc1C(=O)Nc1cc(Cl)cc(Cl)c1	?	28µM*	-17%	?	1	tau fibril sed=?
COc1ccc(C(=O)/C=C/c2ccc(O)cc2)c(O)c1CC=C(C)C	25µM*	?	3%	16µM*[quencher]	0
CS(=O)(=O)Nc1ccccc1C(=O)OCc1cc(=O)n2nc(C3CCCCC3)sc2n1	-17%	10%	-22%	-1%	·
Cc1[nH]c(=O)c(C#N)cc1-c1ccncc1	-2%	-1%	8%	3%	3	tau fibril sed=7
CCOc1ccc(NC(=O)NCCc2c(C)nn(C)c2C)cc1	-13%	6%	-20%	-4%	·
SMILES	Tau fibril ThT	Tau FP inhib	USP1-UAF1 inh	Tau fluor counter	FBPA coupling cs	others
CCOC(=O)c1nn(-c2ccc(Cl)cc2)c(=O)c2c(N)scc12	·	·	·	·	·	tau fibril sed=62*
O=C(c1cccs1)[C@@H]1[C@@H]2C(=O)N(Cc3ccc4c(c3)OCO4)C(=O)[C@@H]2C2c3ccccc3C=CN21 (some centres not stated)	22µM*	?	·	?	-38*
CCOC(=O)c1cccc(NC(=O)Cn2c(=O)nc(-c3ccccc3F)c3cc(Cl)ccc32)c1	-5%	?	-18%	-27%	·
Cc1ccc(-n2nnnc2C(=Cc2ccc(N(C)C)cc2)c2nnnn2-c2ccc(C)cc2)cc1	-13%	15%	22µM*	?	4
C/C=C/C=N/Nc1nc(-c2ccc([N+](=O)[O-])cc2)cs1	3.5µM*	14%	-18%	?	0
CC1Cc2c(COc3ccccc3)nc3c(c2CO1)CN(CCOc1ccccc1)CC3 (configuration not stated)	-18%[11.5 µM]	2%[11.6 µM]	·	-21%[11.6 µM]	0
CN1N=C(C(C)(C)C)CC1=O	-13%	-2%	?	-5%	-32*
CCOC(=O)C1CCC(CN(Cc2ccc(OC)cc2)S(=O)(=O)c2ccc(F)c(C(=O)Nc3c(C)cccc3C)c2)CC1 (configuration not stated)	-4%	3%	12%	-11%	·
O=C(CCCN1C(=O)/C(=C\c2ccccc2)SC1=S)Nc1ccc(O)cc1	?	14%	-26%	14µM*[quencher]	2
O=S(=O)(Nc1ncccn1)c1ccc(Cl)cc1	·	·	-18%	·	3
O=C(Cn1nnc(-c2ccccc2)n1)N/N=C/c1cccc([N+](=O)[O-])c1O	10µM*	11%	-13%	-2%	1
CCCCNC(=O)c1ccc2c(c1)NC(=O)C(CS(=O)(=O)Cc1cccc(C)c1)N2 (configuration not stated)	18µM*	?	?	?	·
CCOc1ccc(NS(=O)(=O)c2ccc3nc(-c4ccccc4)[nH]c3c2)cc1	8%	20µM*	?	?	·
O=C(O)CC(C(=O)O)N1C(=O)/C(=C/c2ccc(-c3nc4ccccc4s3)o2)SC1=S (configuration not stated)	7.9µM*	?	28µM*	-26%	0
